According to PubChem BioAssay AID1159580 (chemical genetic matrix, 2015):
Where “and” joins values, the source holds several entries; their conditions need not be identical. Identical values can stand only once. The campaign covered roughly 5,500 compounds. About 2,000 (36%) were called active. Another 18% or so got no clear call; they are omitted. Rule as the data show it: active = normalized growth mostly below about 0.91 (no sharp cut-off); inconclusive = no clear call, values can overlap the other calls; inactive = mostly above about 0.92. The list shows a part of the results.

Experiment: chemical genetic growth profiling, strain panel (AID 1159580);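 also: tested at 20 µM; growth read once vehicle control cultures reached saturation at 30 °C; 1 = growth at the plate median or of vehicle wells; lower values mean less growth of the strain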
Settings: S. cerevisiae deletion strains, growth OD

Measured: normalized growth

O=C(Nc1ccccc1)Nc1ccccc1
inactive: locus YAL021C, strain ccr4, hits give low values 0.977 | locus YAL026C, strain drs2, hits give low values 0.951 | locus YAL030W, strain snc1, hits give low values 0.992 | locus YBL061C, strain skt5, hits give low values 0.967 | locus YBR009C, strain hhf1, hits give low values 0.957 | locus YBR021W, strain FUR4, hits give low values 0.935 | locus YBR023C, strain chs3, hits give low values 0.954 | locus YBR171W, strain sec66, hits give low values 0.954 | locus YBR229C, strain ROT2, hits give low values 1 | locus YBR231C, strain swc5, hits give low values 0.942 | locus YBR279W, strain paf1, hits give low values 0.973 | locus YCL011C, strain gbp2, hits give low values 0.93 | locus YCL016C, strain dcc1, hits give low values 0.943 | locus YCL029C, strain bik1, hits give low values 1.02 | locus YCL069W, strain vba3, hits give low values 0.983 | locus YCR088W, strain abp1, hits give low values 0.971 | locus YDL005C, strain med2, hits give low values 0.956 | locus YDL035C, strain GPR1, hits give low values 1.1 | locus YDL040C, strain nat1, hits give low values 0.978 | locus YDL101C, strain DUN1, hits give low values 0.998 | locus YDL185W, strain tfp1, hits give low values 0.99 | locus YDL192W, strain arf1, hits give low values 0.978 | locus YDR001C, strain nth1, hits give low values 0.968 | locus YDR069C, strain doa4, hits give low values 0.964 | locus YDR101C, strain arx1, hits give low values 0.983 | locus YDR137W, strain rgp1, hits give low values 0.955 | locus YDR150W, strain NUM1, hits give low values 1.03 | locus YDR159W, strain sac3, hits give low values 1.04 | locus YDR162C, strain NBP2, hits give low values 1.1 | locus YDR195W, strain ref2 0.991 | locus YDR297W, strain sur2, hits give low values 0.969 | locus YDR318W, strain mcm21, hits give low values 0.989 | locus YDR334W, strain swr1, hits give low values 0.959 | locus YDR335W, strain msn5, hits give low values 0.952 | locus YDR388W, hits give low values 0.991 | locus YDR392W, strain spt3, hits give low values 0.932 | locus YDR502C, strain sam2, hits give low values 0.977 | locus YEL003W, strain gim4, hits give low values 0.977 | locus YEL037C, strain rad23, hits give low values 0.97 | locus YEL061C, strain CIN8 (second series), hits give low values 0.97 | locus YER015W, strain faa2, hits give low values 0.957 | locus YER016W, strain bim1, hits give low values 0.962 | locus YER110C, hits give low values 0.967 | locus YER111C, strain swi4, hits give low values 0.974 | locus YER155C, strain BEM2 (second series), hits give low values 0.978 | locus YER155C, strain BEM2, hits give low values 1.01 | locus YER167W, strain BCK2, hits give low values 1 | locus YFR010W, strain ubp6, hits give low values 0.987 | locus YGL078C, strain dbp3, hits give low values 0.98 | locus YGL086W, strain mad1, hits give low values 0.977 | locus YGL167C, strain pmr1, hits give low values 0.972 | locus YGL173C, strain kem1, hits give low values 0.97 | locus YGL227W, strain vid30, hits give low values 0.967 | locus YGL240W, strain doc1, hits give low values 0.915 | locus YGL248W, strain PDE1, hits give low values 1.08 | locus YGL253W, strain hxk2, hits give low values 0.924 | locus YGR078C, strain PAC10, hits give low values 1.07 | locus YGR135W, strain pre9, hits give low values 0.985 | locus YGR252W, strain gcn5, hits give low values 0.91 | locus YHR013C, strain ard1, hits give low values 0.945 | locus YHR027C, strain rpn1, hits give low values 0.967 | locus YHR030C, strain SLT2, hits give low values 1.01 and 1.02 | locus YHR079C, strain IRE1 (second series), hits give low values 0.995 | locus YHR079C, strain IRE1, hits give low values 1 | locus YHR094C, strain hxt1, hits give low values 0.975 | locus YHR129C, strain ARP1, hits give low values 0.997 | locus YHR142W, strain chs7, hits give low values 0.887 | locus YHR200W, strain rpn10, hits give low values 0.997 | locus YIL066C, strain RNR3, hits give low values 0.996 | locus YIL125W, strain kgd1, hits give low values 0.977 | locus YIR030C, strain dcg1, hits give low values 0.975 | locus YJL092W, strain hpr5, hits give low values 0.969 | locus YJL095W, strain BCK1 (second series), hits give low values 0.991 | locus YJL095W, strain BCK1, hits give low values 1.09 and 1 | locus YJL115W, strain asf1, hits give low values 0.932 | locus YJL129C, strain trk1, hits give low values 0.998 | locus YJL134W, strain LCB3, hits give low values 1 | locus YJL154C, strain vps35, hits give low values 0.965 | locus YJL164C, strain tpk1, hits give low values 0.961 | locus YJL166W, strain qcr8, hits give low values 0.952 | locus YJL168C, strain set2, hits give low values 0.98 | locus YJL187C, strain SWE1 (second series), hits give low values 0.99 | locus YJR066W, strain TOR1, hits give low values 0.95
active: locus YDL074C, strain BRE1, hits give low values 1.28 [resistant] | locus YIL073C, strain SPO22, hits give low values 1.38 [resistant]
